# Data as given in PubChem BioAssay (EPA / NIEHS).
# Several values for one entry are separate records, joined by “and”; a condition that tells them apart may be missing. Equal entries are not always repeated. Results filed as inconclusive are left out. Activity calls are given as the source filed them. Rule for the calls, unless noted: active = hit-call score of the fitted dose curve at least 0.9, where 1 is the maximum; inconclusive = response in the unintended direction; inactive = score below 0.9.
# Columns and labels:
# [1] = biological target: rat Opioid Receptor, Non-selective Binding, Oprm1 (gene 25601) (UniProt P33535); experiment: NVS_GPCR_rOpiate_NonSelective: NovaScreen (NVS) G Protein-Coupled Receptor Assay for rat Opioid Receptor, Non-selective Binding (AID 2283318)
# Chain of rat Opioid Receptor, Non-selective Binding, Oprm1 (gene 25601) (P33535 whole entry, looked up): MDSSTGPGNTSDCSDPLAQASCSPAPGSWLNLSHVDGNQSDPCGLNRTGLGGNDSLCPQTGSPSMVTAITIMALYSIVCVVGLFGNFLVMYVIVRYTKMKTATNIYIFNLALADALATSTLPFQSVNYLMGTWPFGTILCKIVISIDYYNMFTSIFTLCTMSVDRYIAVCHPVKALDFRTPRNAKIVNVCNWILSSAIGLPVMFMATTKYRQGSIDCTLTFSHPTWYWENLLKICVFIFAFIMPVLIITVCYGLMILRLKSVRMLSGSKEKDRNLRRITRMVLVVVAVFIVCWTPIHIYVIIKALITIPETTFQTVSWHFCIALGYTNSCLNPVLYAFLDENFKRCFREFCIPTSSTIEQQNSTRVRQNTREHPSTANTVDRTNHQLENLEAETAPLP
# Outline: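 Filter-based radioligand displacement using rat forebrain membrane preparations, measured 1.5 h post-dosing. Single-concentration duplicate screen at 25 uM, follow-up in concentration series; activity taken as signal loss relative to DMSO.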
# [2] = NVS_IC_rCaDHPRCh_L: NovaScreen (NVS) Ion Channel Assay for rat Calcium Channel, Type L, Dihydropyridine Site (CaDHPRCh_L) (AID 2283320)
# Outline: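 Rat cortex membrane preparation; dihydropyridine-site radioligand displacement read 1 h post-dose by filtration and scintillation. Primary single-point screen 25 uM in duplicate, then concentration series to 50 uM maximum; DMSO as negative control.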
# [3] = biological target: Sodium channel protein type 1 subunit alpha (Rattus norvegicus) (UniProt P04774); experiment: NVS_IC_rNaCh_site2: NovaScreen (NVS) Ion Channel Assay for rat Sodium Channel, Site 2 (NaCh) (AID 2283322);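 note: hit means loss of radioligand binding signal relative to DMSO so AC50 marks displacement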
# Outline: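 Initial duplicate single-point testing at 25 uM, followed by concentration-response runs for actives. Binding of radioligand to rat forebrain membranes quantified after 1 h via filter-based radiodetection.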
# [4] = biological target: rat Gamma-Aminobutyric Acid Type A Receptor, Non-Selective (GABAR-NonSelective), Gabra1 (gene 29705) (UniProt P62813); experiment: NVS_LGIC_rGABAR_NonSelective: NovaScreen (NVS) Ligand-Gated Ion Channel Assay for rat Gamma-Aminobutyric Acid Type A Receptor, Non-Selective (GABAR-NonSelective) (AID 2283326)
# Chain of rat Gamma-Aminobutyric Acid Type A Receptor, Non-Selective (GABAR-NonSelective), Gabra1 (gene 29705) (P62813 whole entry, looked up): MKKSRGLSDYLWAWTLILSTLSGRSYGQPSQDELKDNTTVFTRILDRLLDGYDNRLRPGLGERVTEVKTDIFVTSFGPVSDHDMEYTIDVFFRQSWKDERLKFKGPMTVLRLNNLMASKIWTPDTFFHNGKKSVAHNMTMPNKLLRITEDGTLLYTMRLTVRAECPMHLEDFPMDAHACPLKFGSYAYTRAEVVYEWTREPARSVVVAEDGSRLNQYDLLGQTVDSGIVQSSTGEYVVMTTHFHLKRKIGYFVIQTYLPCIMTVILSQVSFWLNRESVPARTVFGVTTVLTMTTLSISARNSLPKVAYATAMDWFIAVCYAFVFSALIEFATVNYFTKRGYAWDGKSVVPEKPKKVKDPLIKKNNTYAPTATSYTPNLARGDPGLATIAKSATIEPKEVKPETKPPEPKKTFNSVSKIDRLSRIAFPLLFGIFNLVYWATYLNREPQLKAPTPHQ
# Outline: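 Compounds were first screened in duplicate at 25 uM, with actives run as singleton concentration series (max 50 uM). Binding of a radioligand to rat whole-brain GABA-A preparation was measured by filtration and scintillation counting after 1 h, DMSO baseline.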
# [5] = biological target: Voltage-gated inwardly rectifying potassium channel KCNH2 (Homo sapiens) (UniProt Q12809); experiment: NVS_IC_hKhERGCh: NovaScreen (NVS) Ion Channel Assay for human Potassium Channel ERG (KhERGCh) (AID 2283333)
# Chain of Voltage-gated inwardly rectifying potassium channel KCNH2 (Homo sapiens) (Q12809 whole entry, looked up): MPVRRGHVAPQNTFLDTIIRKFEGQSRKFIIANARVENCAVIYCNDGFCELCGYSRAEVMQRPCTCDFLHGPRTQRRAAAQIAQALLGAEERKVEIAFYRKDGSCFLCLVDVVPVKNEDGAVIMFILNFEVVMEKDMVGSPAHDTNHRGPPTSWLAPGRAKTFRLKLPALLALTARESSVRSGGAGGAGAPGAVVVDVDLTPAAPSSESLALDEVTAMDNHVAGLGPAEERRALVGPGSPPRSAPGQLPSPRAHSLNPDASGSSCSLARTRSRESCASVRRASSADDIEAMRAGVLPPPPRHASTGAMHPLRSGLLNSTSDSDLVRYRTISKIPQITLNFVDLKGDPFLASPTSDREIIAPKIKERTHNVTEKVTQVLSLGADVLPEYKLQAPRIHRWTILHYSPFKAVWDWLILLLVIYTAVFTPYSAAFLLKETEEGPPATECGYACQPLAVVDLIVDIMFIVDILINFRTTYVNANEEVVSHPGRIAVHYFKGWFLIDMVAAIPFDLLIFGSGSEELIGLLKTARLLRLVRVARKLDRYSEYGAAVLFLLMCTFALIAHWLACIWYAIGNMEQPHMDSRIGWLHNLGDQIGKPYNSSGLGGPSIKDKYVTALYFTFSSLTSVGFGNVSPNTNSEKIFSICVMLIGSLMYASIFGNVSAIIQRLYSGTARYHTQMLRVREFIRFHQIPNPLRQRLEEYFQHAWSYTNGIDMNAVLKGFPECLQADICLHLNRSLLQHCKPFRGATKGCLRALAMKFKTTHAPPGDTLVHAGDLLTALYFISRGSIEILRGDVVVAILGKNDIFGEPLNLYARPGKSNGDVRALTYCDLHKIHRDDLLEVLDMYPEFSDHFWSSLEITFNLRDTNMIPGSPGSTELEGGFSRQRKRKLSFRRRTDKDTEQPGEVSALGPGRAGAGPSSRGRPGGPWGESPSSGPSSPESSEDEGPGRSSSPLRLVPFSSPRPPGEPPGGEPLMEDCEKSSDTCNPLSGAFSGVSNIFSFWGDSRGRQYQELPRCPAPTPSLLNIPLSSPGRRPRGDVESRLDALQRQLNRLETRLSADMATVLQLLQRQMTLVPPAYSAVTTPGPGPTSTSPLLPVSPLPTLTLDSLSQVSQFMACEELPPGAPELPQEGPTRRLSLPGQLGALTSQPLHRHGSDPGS
# Outline: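 Membranes from CHO cells expressing human ERG; displacement of radioligand measured by filtration and scintillation after 0.75 h. Single-concentration duplicate screen at 25 uM, then concentration-response for actives; DMSO baseline.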
# [6] = NVS_IC_rCaBTZCHL: NovaScreen (NVS) Ion Channel Assay for Calcium Channel, Type L, Benzothiazepine Site (CaBTZCHL) (AID 2283337)
# Outline: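 Rat cortical membrane preparation, cell-free. Radioligand displaced by test chemical; 1.5 h incubation; filtration, scintillation count. DMSO = negative control/baseline. Primary: duplicate, 25 uM; secondary: concentration series.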
# [7] = biological target: bovine Gamma-Aminobutyric Acid Type A Receptor Agonist (GABAR Agonist), GABRA1 (gene 780973) (UniProt P08219); experiment: NVS_LGIC_bGABAR_Agonist: NovaScreen (NVS) Ligand-Gated Ion Channel Assay for bovine Gamma-Aminobutyric Acid Type A Receptor Agonist (GABAR Agonist) (AID 2283338)
# Chain of bovine Gamma-Aminobutyric Acid Type A Receptor Agonist (GABAR Agonist), GABRA1 (gene 780973) (P08219 whole entry, looked up): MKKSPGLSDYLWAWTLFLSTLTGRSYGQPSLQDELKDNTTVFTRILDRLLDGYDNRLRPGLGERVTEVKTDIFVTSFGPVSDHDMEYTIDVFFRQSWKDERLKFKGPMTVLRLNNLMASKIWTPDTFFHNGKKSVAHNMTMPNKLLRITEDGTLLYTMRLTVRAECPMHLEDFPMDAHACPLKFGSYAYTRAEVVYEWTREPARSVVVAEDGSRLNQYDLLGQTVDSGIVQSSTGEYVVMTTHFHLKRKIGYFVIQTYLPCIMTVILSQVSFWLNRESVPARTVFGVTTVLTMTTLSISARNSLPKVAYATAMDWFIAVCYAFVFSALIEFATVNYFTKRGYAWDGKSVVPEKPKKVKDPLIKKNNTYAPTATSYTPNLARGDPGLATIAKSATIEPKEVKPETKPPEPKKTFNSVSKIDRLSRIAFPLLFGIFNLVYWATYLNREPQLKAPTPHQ
# Outline: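 Radioligand binding to bovine cerebellar membranes in agonist format, read by filter-based scintillation counting after 1 h. Primary screen in duplicate at 25 uM, with actives followed in concentration series. Gain of signal versus DMSO.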
# [8] = biological target: human Serotonin, 5-Hydroxytryptamine Receptor 3 (5HT3), HTR3A (gene 3359) (UniProt P46098); experiment: NVS_LGIC_h5HT3: NovaScreen (NVS) Ligand-Gated Ion Channel Assay for human Serotonin, 5-Hydroxytryptamine Receptor 3 (5HT3) (AID 2283325)
# Chain of human Serotonin, 5-Hydroxytryptamine Receptor 3 (5HT3), HTR3A (gene 3359) (P46098 whole entry, looked up): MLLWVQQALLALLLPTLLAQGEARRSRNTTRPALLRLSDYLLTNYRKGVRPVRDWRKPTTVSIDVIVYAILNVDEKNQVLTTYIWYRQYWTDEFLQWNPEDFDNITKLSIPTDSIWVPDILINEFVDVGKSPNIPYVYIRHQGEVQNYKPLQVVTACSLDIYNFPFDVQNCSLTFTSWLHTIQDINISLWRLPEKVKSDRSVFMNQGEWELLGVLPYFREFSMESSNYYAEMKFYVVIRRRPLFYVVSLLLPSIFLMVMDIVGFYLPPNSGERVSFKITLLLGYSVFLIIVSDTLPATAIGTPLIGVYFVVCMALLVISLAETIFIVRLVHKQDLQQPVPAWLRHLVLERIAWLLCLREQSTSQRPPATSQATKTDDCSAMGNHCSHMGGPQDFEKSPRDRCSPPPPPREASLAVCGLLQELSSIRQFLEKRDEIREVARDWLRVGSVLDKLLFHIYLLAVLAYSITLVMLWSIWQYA
# Outline: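 Initially tested at 25 uM in duplicate, then up to 50 uM in concentration-response for actives, compounds competed with a radioligand for HEK293-derived human 5-HT3 receptor. Bound counts were measured by filtration and scintillation at 1 h; loss of signal versus DMSO.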
# [9] = biological target: bovine Gamma-Aminobutyric Acid Type A Receptor BDZ, alpha 1 site (GABARa1), GABRA1 (gene 780973) (UniProt P08219); experiment: NVS_LGIC_bGABARa1: NovaScreen (NVS) Ligand-Gated Ion Channel Assay for bovine Gamma-Aminobutyric Acid Type A Receptor BDZ, alpha 1 site (GABARa1) (AID 2283321)
# Chain of bovine Gamma-Aminobutyric Acid Type A Receptor BDZ, alpha 1 site (GABARa1), GABRA1 (gene 780973) (P08219 whole entry, looked up): as the sequence (P08219 whole entry, looked up) above
# Outline: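 Bovine cortex membrane preparation, benzodiazepine site on GABA-A alpha1; specific radioligand displacement read after 0.75 h by filtration and scintillation. Screen at 25 uM, then singleton titrations up to 50 uM; DMSO baseline.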
# [10] = biological target: rat Glutamate, AMPA Site (AMPA), Gria1 (gene 50592) (UniProt P19490); experiment: NVS_LGIC_rAMPA: NovaScreen (NVS) Ligand-Gated Ion Channel Assay for rat Glutamate, AMPA Site (AMPA) (AID 2283324)
# Chain of rat Glutamate, AMPA Site (AMPA), Gria1 (gene 50592) (P19490 whole entry, looked up): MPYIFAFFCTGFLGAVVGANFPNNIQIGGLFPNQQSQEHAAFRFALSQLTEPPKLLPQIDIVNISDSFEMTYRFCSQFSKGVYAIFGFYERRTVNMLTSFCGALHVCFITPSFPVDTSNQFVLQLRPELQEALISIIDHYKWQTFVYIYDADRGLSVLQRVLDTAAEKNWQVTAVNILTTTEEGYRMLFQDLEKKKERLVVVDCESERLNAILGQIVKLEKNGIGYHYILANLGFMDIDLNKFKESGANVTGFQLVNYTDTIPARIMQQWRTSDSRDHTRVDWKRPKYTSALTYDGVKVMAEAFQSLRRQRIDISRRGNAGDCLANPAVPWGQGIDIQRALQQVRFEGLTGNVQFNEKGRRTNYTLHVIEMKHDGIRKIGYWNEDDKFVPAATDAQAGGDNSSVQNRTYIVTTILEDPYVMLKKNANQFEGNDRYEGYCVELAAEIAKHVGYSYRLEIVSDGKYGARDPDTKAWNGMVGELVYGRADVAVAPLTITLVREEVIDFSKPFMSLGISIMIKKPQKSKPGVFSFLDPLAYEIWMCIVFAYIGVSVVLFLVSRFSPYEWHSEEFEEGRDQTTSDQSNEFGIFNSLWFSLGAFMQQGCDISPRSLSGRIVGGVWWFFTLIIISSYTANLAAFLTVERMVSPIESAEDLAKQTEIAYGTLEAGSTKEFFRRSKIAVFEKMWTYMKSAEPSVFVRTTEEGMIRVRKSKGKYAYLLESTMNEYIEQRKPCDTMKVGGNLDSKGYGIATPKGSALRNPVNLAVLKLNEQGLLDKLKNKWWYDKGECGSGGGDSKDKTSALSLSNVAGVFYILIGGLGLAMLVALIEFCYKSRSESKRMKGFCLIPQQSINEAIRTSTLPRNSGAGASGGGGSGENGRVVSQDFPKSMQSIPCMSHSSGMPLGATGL
# Outline: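 Screening at 25 uM in duplicate preceded concentration series reaching 50 uM for qualifying compounds. Radioligand displacement on rat forebrain membranes, 1 h, filter-based scintillation readout; reduced binding relative to DMSO.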
# [11] = biological target: rat Peripheral-type Benzodiazepine Receptor (PBR), Tspo (gene 24230) (UniProt P16257); experiment: NVS_MP_rPBR: NovaScreen (NVS) Membrane Protein Assay for rat Peripheral-type Benzodiazepine Receptor (PBR) (AID 2283335)
# Chain of rat Peripheral-type Benzodiazepine Receptor (PBR), Tspo (gene 24230) (P16257 whole entry, looked up): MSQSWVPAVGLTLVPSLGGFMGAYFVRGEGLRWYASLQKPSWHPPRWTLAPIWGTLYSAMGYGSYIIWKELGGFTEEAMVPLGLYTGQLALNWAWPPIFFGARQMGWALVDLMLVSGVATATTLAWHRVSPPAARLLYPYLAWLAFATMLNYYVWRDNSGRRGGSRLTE
# Outline: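 Single-concentration duplicate screening at 25 uM preceded concentration-series retesting of actives. Binding of a specific radioligand to rat kidney membrane PBR was read by filtration radiodetection after 1 h, with plate-wise positive and negative controls.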
# [12] = biological target: bovine Gamma-Aminobutyric Acid Type A Receptor BDZ, alpha 5 site (GABARa5), GABRA5 (gene 523515) (UniProt Q08E50); experiment: NVS_LGIC_bGABARa5: NovaScreen (NVS) Ligand-Gated Ion Channel Assay for bovine Gamma-Aminobutyric Acid Type A Receptor BDZ, alpha 5 site (GABARa5) (AID 2283323)
# Outline: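 Tested first in duplicate at a single 25 uM, with hits re-run in concentration series to a 50 uM maximum. Bovine hippocampal membranes; specific radioligand displacement measured by filter scintillation counting 1 hr post-dose.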
# [13] = biological target: rat Thyrotropin Releasing Hormone Receptor (TRH), Trhr (gene 25570) (UniProt Q01717); experiment: NVS_GPCR_rTRH: NovaScreen (NVS) G Protein-Coupled Receptor Assay for rat Thyrotropin Releasing Hormone Receptor (TRH) (AID 2283329);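 note: hit means lower bound tracer signal versus DMSO baseline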
# Outline: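 Competitive radioligand binding on rat forebrain membrane preparations, with filtration and scintillation readout after 4 h. Primary testing in duplicate at 25 uM; actives confirmed in concentration-response. DMSO defined baseline.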
# [14] = biological target: human Androgen Receptor (AR), AR (gene 367) (UniProt P10275); experiment: NVS_NR_hAR: NovaScreen (NVS) Nuclear Receptor Binding Assay for human Androgen Receptor (AR) (AID 2283332)
# Outline: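 Radioligand competitive binding, scintillation read-out, in cell-free extract from LnCAP, measured 20 h after dosing. Screened first in duplicate at 25 uM, then concentration series for actives; activity fitted against DMSO.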
# [15] = biological target: Small conductance calcium-activated potassium channel protein 1 (Rattus norvegicus) (UniProt P70606); experiment: NVS_IC_rKCaCh: NovaScreen (NVS) Ion Channel Assay for rat Potassium Channel, Ca2+ Act., VI (KCaCh) (AID 2283336)
# Chain of Small conductance calcium-activated potassium channel protein 1 (Rattus norvegicus) (P70606 whole entry, looked up): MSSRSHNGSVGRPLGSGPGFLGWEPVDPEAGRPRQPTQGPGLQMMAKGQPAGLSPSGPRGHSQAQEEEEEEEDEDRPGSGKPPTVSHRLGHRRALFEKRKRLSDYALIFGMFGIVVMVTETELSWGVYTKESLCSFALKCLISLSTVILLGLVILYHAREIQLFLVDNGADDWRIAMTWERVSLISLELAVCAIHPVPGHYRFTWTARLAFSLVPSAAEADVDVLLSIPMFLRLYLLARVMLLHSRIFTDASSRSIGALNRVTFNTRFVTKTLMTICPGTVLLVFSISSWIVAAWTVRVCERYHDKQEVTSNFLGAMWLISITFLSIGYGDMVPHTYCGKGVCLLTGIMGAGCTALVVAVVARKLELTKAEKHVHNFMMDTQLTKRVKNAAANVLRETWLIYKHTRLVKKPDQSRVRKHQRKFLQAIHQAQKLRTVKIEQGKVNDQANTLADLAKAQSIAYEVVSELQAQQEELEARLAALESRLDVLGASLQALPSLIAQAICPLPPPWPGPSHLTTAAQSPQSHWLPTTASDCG
# Outline: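 Filter-based scintillation counting of radioligand bound to rat forebrain membrane preparations, measured 1 h after compound addition. Primary screen used 25 uM in duplicate, with concentration-response follow-up; signal decrease relative to DMSO marks activity.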
# NCBI gene 24521 = experiment: NVS_IC_rKATPCh: NovaScreen (NVS) Ion Channel Assay for rat Potassium Channel, ATP-Sensitive (KATPCh) (AID 2283319)
# Outline: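 Primary duplicate screen at 25 uM, then singleton concentration series to 50 uM maximum, in a rat cortex membrane radioligand displacement assay. Binding measured by filtration and scintillation 2 h post-dose; DMSO baseline.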
# [16] = biological target: human Peripheral-type Benzodiazepine Receptor (PBR), TSPO (gene 706) (UniProt P30536); experiment: NVS_MP_hPBR: NovaScreen (NVS) Membrane Protein Assay for human Peripheral-type Benzodiazepine Receptor (PBR) (AID 2283331);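 note: hits reduce radioligand binding relative to DMSO baseline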
# Outline: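 Cell-free binding to human colonic membrane preparations measured by filter-based scintillation counting after 1 h. Compounds first run at 25 uM in duplicate, then concentration series for actives; signal loss against DMSO baseline.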
# [17] = biological target: rat Oxytocin Receptor (OXT), Oxtr (gene 25342) (UniProt P70536); experiment: NVS_GPCR_rOXT: NovaScreen (NVS) G Protein-Coupled Receptor Assay for rat Oxytocin Receptor (OXT) (AID 2283330)
# Outline: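 Binding to rat uterine membrane receptor was followed by scintillation counting of filter-trapped radioligand after 1 h. A 25 uM duplicate single-point screen preceded concentration series with a top of 50 uM. Signal loss was analysed relative to DMSO.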
# [18] = biological target: Glutamate receptor ionotropic, kainate 1 (Rattus norvegicus) (UniProt P22756); experiment: NVS_IC_rKAR: NovaScreen (NVS) Ion Channel Assay for rat Kainic Acid Receptors (KAR) (AID 2283334; active = hit-call score of the fitted dose curve at least 0.9, where 1 is the maximum; inactive = score below 0.9)
# Outline: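 Rat forebrain membrane preparation incubated 1 h with radioligand and test chemical; bound signal read by filtration and scintillation. Single-concentration screen at 25 uM, then concentration series to 50 uM maximum.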
structure (smiles),measurement,setting,value
CCOC(=O)[C@]1(c2ccccc2)Oc2ccccc2[C@@H]1N,AC50,[1],7.52 µM (active)
same,AC50,[2],6.77 µM (active)
same,AC50,[3],2.3 µM (active)
same,AC50,[4],1.08 µM (active)
same,AC50,[5],1.44 µM (active)
same,AC50,[6],7.25 µM (active)
CCCCCCCCCCCCCN1CC(C)OC(C)C1 (stereo unspecified),outcome,[3],inactive
same,outcome,[7],inactive
c1ccc(N=Nc2ccccc2)cc1,outcome,[8],inactive
Cc1ccc(N)c(N)c1,outcome,[9],inactive
Cc1cccc(N)c1N,outcome,[8],inactive
CCC[CH2][Sn]([Cl])([CH2]CCC)[CH2]CCC,AC50,[1],3.98 µM (active)
same,AC50,[2],11.6 µM (active)
same,AC50,[3],17.7 µM (active)
same,outcome,[10],inactive
same,AC50,[5],4.03 µM (active)
same,AC50,[6],16.2 µM (active)
same,outcome,[7],inactive
CCCCCOC(=O)c1ccccc1C(=O)OCCCCC,outcome,[3],inactive
c1ccc(NNc2ccccc2)cc1,outcome,[10],inactive
CC(C)(C)C(O)(CCc1ccc(Cl)cc1)Cn1cncn1 (stereo unspecified),AC50,[3],25 µM (active)
same,outcome,[5],inactive
same,AC50,[11],6.45 µM (active)
same,AC50,[6],16 µM (active)
C[C@]12C=CC3=C4CCC(=O)C=C4CC[C@H]3[C@@H]1CC[C@@H]2O,AC50,[9],20.5 µM (active)
same,AC50,[12],40.7 µM (active)
same,outcome,[13],inactive
same,AC50,[14],0.345 nM (active) and 9.04 nM (active)
same,outcome,[15],inactive
O=[N+]([O-])c1ccc(Oc2ccc(Cl)cc2Cl)cc1,outcome,NCBI gene 24521,inactive
O=C(Oc1ccc(Br)cc1)N1CCN2CCC1CC2,outcome,NCBI gene 24521,inactive
same,outcome,[9],inactive
same,AC50,[3],8.18 µM (active)
same,AC50,[8],12.5 µM (active)
same,outcome,[15],inactive
same,AC50,[7],25 µM (active)
CC(C)(O)c1cnn2c(-c3ccc(F)c(-c4c(F)cccc4C#N)c3)cnc2n1,outcome,[9],inactive
same,AC50,[12],0.00229 µM (active)
same,outcome,[4],inactive
same,outcome,[7],inactive
Cc1ccc([N+](=O)[O-])cc1,AC50,NCBI gene 24521,4.96 µM (active)
O=[N+]([O-])C(Br)(CO)CO,AC50,[1],16 µM (active)
Clc1ccc(C(c2ccc(Cl)cc2)C(Cl)Cl)cc1,outcome,NCBI gene 24521,inactive
CC(C)N(Cc1ccccc1)C(=O)C(C)(C)C,outcome,[8],inactive
CCCCCCCCn1sccc1=O,AC50,[2],18 µM (active)
same,AC50,[3],31.5 µM (active)
same,outcome,[10],inactive
same,AC50,[16],1.24 µM (active)
same,AC50,[6],34.2 µM (active)
COP(=S)(OC)SCN1C(=O)c2ccccc2C1=O,AC50,[1],31.8 µM (active)
same,outcome,[3],inactive
same,AC50,[11],11.3 µM (active)
[Cl-].[Cl-].[Hg+2],AC50,[1],13.6 µM (active)
same,AC50,NCBI gene 24521,27.6 µM (active)
same,AC50,[2],16.8 µM (active)
CCCCC(CC)COC(=O)c1ccc(C(=O)OCC(CC)CCCC)c(C(=O)OCC(CC)CCCC)c1 (stereo unspecified),outcome,[1],inactive
O=C(N[C@H](c1ccccc1)[C@@H]1CN2CCC1CC2)c1c(Cl)ccc(C(F)(F)F)c1Cl,AC50,[1],9.3 µM (active)
same,AC50,[3],0.113 µM (active)
same,AC50,[4],0.238 µM (active)
same,outcome,[17],inactive
same,outcome,[16],inactive
same,outcome,[5],inactive
same,outcome,[11],inactive
same,outcome,[15],inactive
same,AC50,[6],3.07 µM (active)
OCCCBr,outcome,[13],inactive
Nc1ccc(Cl)cc1N,outcome,[14],inactive
Nc1ccc(N=Nc2ccccc2)cc1,outcome,[5],inactive
CCOc1cccc(C2(N3CCN(c4ccccc4)CC3)CCC(C)CC2)c1 (stereo unspecified),outcome,[18],inactive
C1=Cc2cccc3cccc1c23,outcome,[18],inactive
C[N+](C)(C)CC1CO1 (stereo unspecified),outcome,[15],inactive
